The source made the active and inactive calls.
How the values were obtained:
[1] = small molecules captured by biotinylated probe aFSTL3 – biochemical, small-molecule microarray, fluorescence 635/667, stem cell growth factor project, primary screen (AID 1064); conditions: higher = more signal;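 also: measures binding of the biotinylated anti-FSTL3 antibody to printed compounds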
[2] = binders from COS7 lysate, DM2A8 probe, primary screen, torsin A project, cell lysate, small-molecule microarray, fluorescence 635/667 (AID 1065); conditions: higher = more signal, COS7 lysate expressing mutant human TOR1A
[3] = small molecules captured by biotinylated probe aFGF2 – biochemical, small-molecule microarray, fluorescence 635/667, stem cell growth factor project, primary screen (AID 1067); conditions: higher = more signal;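 also: measures binding of biotinylated aFGF2 protein to printed compounds on slides; z-score merges feature fluorescence and signal-to-noise across triplicate slides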
[4] = small molecules captured by biotinylated probe aFGF10 – biochemical, small-molecule microarray, fluorescence 635/667, stem cell growth factor project, primary screen (AID 1071); conditions: higher = more signal;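 also: score merges 667 nm spot intensity and signal to noise from triplicate slides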
[5] = biological target: Neurogenic locus notch homolog protein 2 (Homo sapiens) (UniProt Q04721); assay: small molecules binding Notch2 protein – biochemical, small-molecule microarray, 635 nm fluorescence, stem cell growth factors, primary screen (AID 1073); conditions: higher = more signal
[6] = biological target: Pro-neuregulin-1, membrane-bound isoform (Homo sapiens) (UniProt Q02297); assay: small molecules binding neuregulin-1 protein – biochemical, small-molecule microarray, fluorescence 635/667, psychiatric disease protein project, primary screen (AID 1075); conditions: NRG1 binding, 635 nm fluorescence, higher = more signal;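 also: score combines 667 nm spot fluorescence with signal to noise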
[7] = tested on: Neuregulin-1 EGF-like domain; assay: small molecules binding NRG1 EGF domain – biochemical, small-molecule microarray, 635 nm fluorescence, primary screen (AID 1081); conditions: higher = more signal;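 also: binding of the protein to compounds printed on small-molecule microarray slides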
[8] = FRG1 expression reporter modulators in myotubes – cell-based, C2C12 myotubes, firefly/Renilla luciferase, luminescence, FRG1 inhibition for FSHD, primary screen (AID 1084); conditions: FRG1 promoter luciferase, higher = more signal, called active from +8 up or from −8 down
[9] = small molecules captured by biotinylated probe aFST – biochemical, small-molecule microarray, fluorescence 635/667, stem cell growth factor project, primary screen (AID 1086); conditions: higher = more signal;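 also: score merges 667 nm fluorescence with signal-to-noise of each printed compound spot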
[10] = binders of probe aHhip on microarray, primary screen, stem cell growth factor project, biochemical, small-molecule microarray, fluorescence 635/667 (AID 1087); conditions: higher = more signal;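 also: score merges spot fluorescence at 667nm with spot signal to noise ratio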
[11] = tested on: PRMT1 (protein arginine N-methyltransferase 1); assay: small molecules binding arginine methyltransferase PRMT1 – biochemical, small-molecule microarray, 635 nm fluorescence, primary screen (AID 1088); conditions: higher = more signal;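 also: binding of Prmt1 protein to compounds spotted on small-molecule microarray slides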
[12] = growth effects on S. cerevisiae YJM789 – YJM789 clinical isolate, OD600, 24 h, basal, primary screen (AID 1089); conditions: higher = more signal, called active from +8 up or from −8 down;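 also: growth of clinical yeast isolate S. cerevisiae YJM 789 seeded 1000 cells per well; test concentration not given here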
[13] = S. pombe growth modifiers, basal conditions – strain 972, OD600, 24 h, no modulator, primary screen (AID 1090);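 also: basal condition with compound alone and no growth modifier present; test concentration not given here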; conditions: S. pombe 972 growth, higher = more signal, called active from +8 up or from −8 down
[14] = budding yeast growth modifiers under rapamycin – strain BY4716, OD600, 96 h, primary screen (AID 1091); also: test concentration not given here; conditions: S. cerevisiae BY4716 + rapamycin, higher = more signal, called active from +8 up or from −8 down
[15] = biological target: Torsin-1A-interacting protein 2 (Homo sapiens) (UniProt Q8NFQ8); assay: small molecules binding lysate-expressed LULL1 – cell lysate, human LULL1 lysate, 635/667 nm fluorescence, primary screen (AID 1092); conditions: small-molecule microarray, hLULL1 lysate binding, 635 nm fluorescence; higher = more signal;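 also: probe is lysate of COS7 cells overexpressing human LULL1; score merges per-feature 667 nm fluorescence with signal-to-noise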
[16] = optical density change of DRC41 E. coli – strain DRC41, OD650, 24 h, E. coli filamentation project, primary screen (AID 1093);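 also: MC1000 strain lacking acrAB efflux and sulA so SOS filamentation is blocked; test concentration not given here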; conditions: E. coli DRC41 growth, higher = more signal, called active from +8 up or from −8 down
[17] = probe aLefty2 binding to arrayed compounds – biochemical, biotinylated probe, 635/667 nm fluorescence, primary screen (AID 1094); conditions: small-molecule microarray, higher = more signal;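 also: score merges spot fluorescence near 667 nm with spot signal-to-noise ratio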
[18] = tested on: Noggin (protein binding on small-molecule microarray); assay: small molecules binding Noggin protein – biochemical, 635/667 nm fluorescence, primary screen (AID 1095); conditions: 635 nm fluorescence, higher = more signal;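 also: score merges 667 nm feature fluorescence with signal to noise over triplicate slides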
[19] = biological target: Neurogenic locus notch homolog protein 3 (Homo sapiens) (UniProt Q9UM47); assay: small molecules binding NOTCH3 protein – biochemical, 635/667 nm fluorescence, primary screen (AID 1096); conditions: small-molecule microarray, 635 nm fluorescence, higher = more signal
[20] = probe aEGFR binding to arrayed compounds – biochemical, biotinylated probe, 635/667 nm fluorescence, primary screen (AID 1097); conditions: small-molecule microarray, higher = more signal;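 also: probe is a biotinylated anti-EGFR antibody binding compounds printed on slides; score combines fluorescence near 667 nm and signal to noise of each spot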

Neurogenic locus notch homolog protein 3 (Homo sapiens), sequence (Q9UM47 whole entry, looked up): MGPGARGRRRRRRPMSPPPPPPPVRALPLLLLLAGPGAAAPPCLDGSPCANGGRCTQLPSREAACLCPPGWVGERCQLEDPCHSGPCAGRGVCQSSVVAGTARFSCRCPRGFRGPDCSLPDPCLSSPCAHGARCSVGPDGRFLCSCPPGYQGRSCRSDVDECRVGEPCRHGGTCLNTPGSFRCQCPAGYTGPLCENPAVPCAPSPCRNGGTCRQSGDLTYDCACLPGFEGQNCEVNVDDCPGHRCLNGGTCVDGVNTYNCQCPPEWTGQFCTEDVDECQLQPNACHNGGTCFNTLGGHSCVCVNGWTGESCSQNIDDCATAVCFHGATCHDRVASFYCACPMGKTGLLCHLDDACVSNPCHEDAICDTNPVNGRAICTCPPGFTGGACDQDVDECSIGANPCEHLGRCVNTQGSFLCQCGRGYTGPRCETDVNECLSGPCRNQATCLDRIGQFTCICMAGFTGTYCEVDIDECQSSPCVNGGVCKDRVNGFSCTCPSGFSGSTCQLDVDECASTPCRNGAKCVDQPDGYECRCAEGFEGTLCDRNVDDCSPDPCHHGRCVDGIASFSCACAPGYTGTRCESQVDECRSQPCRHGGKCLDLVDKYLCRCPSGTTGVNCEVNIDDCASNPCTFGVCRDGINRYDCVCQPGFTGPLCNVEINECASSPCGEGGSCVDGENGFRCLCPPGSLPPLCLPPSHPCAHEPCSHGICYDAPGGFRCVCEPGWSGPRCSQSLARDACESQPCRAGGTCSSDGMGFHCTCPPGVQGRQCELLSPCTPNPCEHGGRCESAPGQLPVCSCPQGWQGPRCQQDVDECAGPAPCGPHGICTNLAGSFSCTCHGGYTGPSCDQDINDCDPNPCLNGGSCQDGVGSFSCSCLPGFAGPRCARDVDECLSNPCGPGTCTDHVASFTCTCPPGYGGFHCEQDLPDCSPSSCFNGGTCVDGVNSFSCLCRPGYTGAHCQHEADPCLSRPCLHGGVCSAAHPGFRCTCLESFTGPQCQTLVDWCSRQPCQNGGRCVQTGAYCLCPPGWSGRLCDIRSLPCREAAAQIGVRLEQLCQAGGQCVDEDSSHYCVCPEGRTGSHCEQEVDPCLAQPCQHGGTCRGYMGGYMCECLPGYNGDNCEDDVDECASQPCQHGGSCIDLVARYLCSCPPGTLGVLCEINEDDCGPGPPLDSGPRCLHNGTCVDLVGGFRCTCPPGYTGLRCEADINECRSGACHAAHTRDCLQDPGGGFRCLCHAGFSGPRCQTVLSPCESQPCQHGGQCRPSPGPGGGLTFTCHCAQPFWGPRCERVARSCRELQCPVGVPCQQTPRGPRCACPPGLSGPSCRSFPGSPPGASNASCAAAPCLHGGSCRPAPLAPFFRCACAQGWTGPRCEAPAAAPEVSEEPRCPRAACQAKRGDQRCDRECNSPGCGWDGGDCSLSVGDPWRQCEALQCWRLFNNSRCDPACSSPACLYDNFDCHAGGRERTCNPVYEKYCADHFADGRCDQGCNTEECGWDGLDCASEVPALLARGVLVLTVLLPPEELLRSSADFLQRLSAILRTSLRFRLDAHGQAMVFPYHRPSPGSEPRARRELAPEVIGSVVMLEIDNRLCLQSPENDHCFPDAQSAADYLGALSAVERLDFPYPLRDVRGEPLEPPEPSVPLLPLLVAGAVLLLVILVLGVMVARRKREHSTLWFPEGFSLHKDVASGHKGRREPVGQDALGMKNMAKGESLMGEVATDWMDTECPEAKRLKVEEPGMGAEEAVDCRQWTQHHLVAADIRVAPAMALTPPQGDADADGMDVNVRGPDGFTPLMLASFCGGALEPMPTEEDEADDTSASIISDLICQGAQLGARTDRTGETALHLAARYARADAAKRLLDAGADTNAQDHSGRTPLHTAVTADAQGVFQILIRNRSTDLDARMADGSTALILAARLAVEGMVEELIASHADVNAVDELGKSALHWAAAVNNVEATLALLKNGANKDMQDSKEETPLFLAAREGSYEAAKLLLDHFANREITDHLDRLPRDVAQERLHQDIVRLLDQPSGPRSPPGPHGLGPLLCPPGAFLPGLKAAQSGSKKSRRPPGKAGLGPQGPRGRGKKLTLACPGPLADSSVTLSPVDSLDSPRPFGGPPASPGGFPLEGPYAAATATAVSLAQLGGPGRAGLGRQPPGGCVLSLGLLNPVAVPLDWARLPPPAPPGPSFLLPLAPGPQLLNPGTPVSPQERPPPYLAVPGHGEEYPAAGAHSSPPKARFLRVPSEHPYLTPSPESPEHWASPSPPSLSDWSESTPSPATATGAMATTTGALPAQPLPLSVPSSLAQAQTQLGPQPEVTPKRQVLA
Pro-neuregulin-1, membrane-bound isoform (Homo sapiens), sequence (Q02297 whole entry, looked up, the tested form may be a part, canonical isoform): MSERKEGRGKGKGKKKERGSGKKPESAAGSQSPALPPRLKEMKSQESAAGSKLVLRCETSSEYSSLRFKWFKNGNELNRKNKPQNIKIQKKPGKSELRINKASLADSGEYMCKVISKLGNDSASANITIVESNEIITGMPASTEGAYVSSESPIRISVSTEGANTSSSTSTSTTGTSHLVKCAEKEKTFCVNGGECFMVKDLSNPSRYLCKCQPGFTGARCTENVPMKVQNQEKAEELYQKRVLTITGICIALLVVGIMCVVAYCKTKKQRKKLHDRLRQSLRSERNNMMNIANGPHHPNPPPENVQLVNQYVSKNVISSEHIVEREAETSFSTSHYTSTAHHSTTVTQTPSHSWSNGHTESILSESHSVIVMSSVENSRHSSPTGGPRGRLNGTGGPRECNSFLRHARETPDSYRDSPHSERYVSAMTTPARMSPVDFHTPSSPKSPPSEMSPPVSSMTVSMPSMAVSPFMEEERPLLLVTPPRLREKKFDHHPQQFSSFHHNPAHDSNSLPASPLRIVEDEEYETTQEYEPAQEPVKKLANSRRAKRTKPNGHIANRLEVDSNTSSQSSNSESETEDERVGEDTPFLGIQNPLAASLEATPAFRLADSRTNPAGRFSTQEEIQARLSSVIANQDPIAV
Torsin-1A-interacting protein 2 (Homo sapiens), sequence (Q8NFQ8 whole entry, looked up): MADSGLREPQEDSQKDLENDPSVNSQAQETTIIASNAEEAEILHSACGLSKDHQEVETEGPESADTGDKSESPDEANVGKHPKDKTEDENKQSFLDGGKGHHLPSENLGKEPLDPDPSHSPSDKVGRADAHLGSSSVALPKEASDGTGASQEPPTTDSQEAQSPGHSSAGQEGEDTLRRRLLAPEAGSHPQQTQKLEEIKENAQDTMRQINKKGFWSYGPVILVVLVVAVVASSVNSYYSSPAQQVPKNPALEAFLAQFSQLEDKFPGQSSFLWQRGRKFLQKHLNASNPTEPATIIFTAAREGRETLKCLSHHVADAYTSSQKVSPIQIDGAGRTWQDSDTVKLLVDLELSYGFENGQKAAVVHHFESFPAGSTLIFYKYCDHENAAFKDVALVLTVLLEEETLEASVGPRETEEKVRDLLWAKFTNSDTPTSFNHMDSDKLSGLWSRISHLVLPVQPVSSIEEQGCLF

Row | SMILES | composite z-score [1] | composite z-score [2] | composite z-score [3] | composite z-score [4] | composite z-score [5] | composite z-score [6] | composite z-score [7] | z-score [8] | composite z-score [9] | composite z-score [10] | composite z-score [11] | z-score [12] | z-score [13] | z-score [14] | composite z-score [15] | z-score [16] | composite z-score [17] | composite z-score [18] | composite z-score [19] | composite z-score [20]
1 | CCCCNC(=O)c1ccc(C#C[Si](C)(C)C)c(OC(C)=O)c1 | -0.175 | 0.293 | -0.0718 | 0.112 | 0.277 | -0.166 | 0.103 | 1.87 (inactive) | -0.0501 | -0.0726 | 0.305 | 0.453 (inactive) | -2.02 (inactive) | -0.973 (inactive) | -0.092 | 1.54 (inactive) | -0.0926 | 0.309 | -0.174 | -0.096
2 | C=CC[C@@]1(C(=O)O)N=C(c2ccc(OCCCO)cc2)O[C@@H]1c1ccccc1CN=[N+]=[N-] | -0.232 | 0.334 | -0.0518 | 0.744 | 0.955 | 1.79 | 1.08 | 4 (inactive) | 0.0959 | -0.007 | 0.753 | -1.23 (inactive) | -2.27 (inactive) | -1.95 (inactive) | 3.34 | 0.788 (inactive) | 0.0806 | 0.373 | 0.942 | 0.0209
3 | C=C(/C(=C/C[C@H](OC(=O)c1ccncc1)c1ccccc1OCCO)c1cc(C(=O)OC)ccc1OC)C(C)C | -0.0165 | 0.229 | -0.01 | 0.605 | 0.267 | 1.1 | 1.28 | -1 (inactive) | 0.265 | -0.249 | 1.43 | 0.363 (inactive) | 0.115 (inactive) | 2.11 (inactive) | 2.74 | 0.329 (inactive) | -0.159 | 0.691 | 1.13 | -0.112
4 | CN(C)CCCNC(=O)[C@@]1(Cc2ccccc2I)c2ccccc2C(=O)N(Cc2ccccc2)[C@H]1c1ccc(CO)cc1 | -0.803 | -0.451 | 0.106 | 1.02 | 0.647 | 0.834 | 1.39 | -4.24 (inactive) | 0.386 | -0.66 | 1.53 | -0.282 (inactive) | -14 (active) | -2.33 (inactive) | 3.43 | 0.207 (inactive) | -0.542 | 0.557 | 1.08 | 0.0054
5 | CN(C)CCCC[C@@H]1NC(=O)[C@H]2C[C@@H](C(=O)NCc3ccc(F)cc3)[C@@H](c3ccc(O)cc3)N2C1=O | 0.0653 | 0.412 | -0.0904 | 0.268 | 0.201 | 0.865 | 1.25 | 1.07 (inactive) | -0.0224 | 0.028 | 1.56 | -0.42 (inactive) | -1.1 (inactive) | -0.462 (inactive) | 1.42 | 0.539 (inactive) | 0.0672 | 1.78 | 0.719 | 0.0579
6 | CO[C@H]1O[C@H](CO)[C@@H](OC(=O)Nc2ccccc2)[C@@H]2OC(=O)[C@H](Cc3ccccc3)C/C=C/C[C@@H](Cc3ccccc3)C(=O)O[C@@H]12 | 0.146 | 0.779 | 0.0732 | 0.775 | 1.48 | 1.14 | 1.04 | -1.64 (inactive) | 0.654 | -0.0296 | 1.55 | -1.03 (inactive) | -0.0378 (inactive) | 1.9 (inactive) | 2.58 | 0.588 (inactive) | -0.104 | 0.107 | 0.702 | 0.0308
7 | C=C(COC)C(=O)CC[C@@H](OC(C)=O)c1ccc(OCCO)cc1 | 0.266 | 1.48 | -0.107 | 0.432 | 0.297 | -0.239 | 0.835 | -0.556 (inactive) | -0.25 | 0.347 | 1.07 | 0.0756 (inactive) | -2.44 (inactive) | -0.056 (inactive) | 0.276 | -0.0345 (inactive) | -0.159 | 0.482 | 0.512 | -0.21
8 | COC(=O)[C@@]1(Cc2ccc(OC)cc2)[C@@H]2[C@@H](CC(=O)[C@H]2CC(=O)C(=O)N2CCCC2)CN1C(=O)c1ccccc1 | 2.42 | 0.296 | 0.926 | 0.884 | 1.69 | 1.94 | 1.24 | 1.31 (inactive) | 2.67 | 2.65 | 0.281 | -0.347 (inactive) | 0.304 (inactive) | -0.0364 (inactive) | 2.6 | -0.455 (inactive) | 1.76 | 0.156 | 1.09 | 1.26
9 | COCCOC(=O)N1C(=O)[C@@]2(c3cc(C#Cc4ccc(OC)cc4)ccc31)[C@H](C(=O)Nc1nc3ccccc3s1)[C@H]1C(=O)O[C@H](c3ccccc3)[C@H](c3ccccc3)N1[C@@H]2c1ccccc1OCCO | -0.233 | 0.444 | -0.126 | 0.329 | 1.02 | 0.176 | 0.923 | 0.349 (inactive) | -0.179 | -0.283 | 1.58 | 0.455 (inactive) | 0.318 (inactive) | 1.62 (inactive) | 1.55 | 1.86 (inactive) | -0.179 | 1.06 | 1.13 | -0.0531
10 | C=C(COC)/C(=C/C[C@@H](OC(C)=O)c1ccccc1OCCO)c1cc(C(=O)OC)ccc1OC | 0.0503 | 0.377 | -0.116 | 0.785 | -0.216 | 1.48 | 1.09 | -0.657 (inactive) | 0.0581 | -0.374 | 1.37 | 1.16 (inactive) | -0.145 (inactive) | -0.167 (inactive) | 1.67 | 0.174 (inactive) | -0.0873 | 0.0363 | 0.455 | -0.0141
